Test results reported in the supplement of paper PMC10849652.
Of roughly 7,900 targets only a part is listed; those with a hit were picked by preference. About 0.6% of all pairs of compound and target were hits. Values without a mark were called inactive.

Key:
Experiment in all cases: log2 fold change, soluble protein after heating vs DMSO (PISA); higher = thermal stabilisation; K562 cells, 10 uM, 30 min; active = over 0.2 and 3.5 SD of the protein, either way, in both replicates (recomputed)
ZNF217 = ZNF217 (UniProt O75362)
Summary of the method: (§1)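 Soluble protein was defined as the supernatant after 21,000xg for 90 min. It came from K562 cells at 2×10^6 cells/mL given 10 μM compound for 30 min, heated in aliquots for 3 min across 48°C-58°C, pooled, and extracted in PBS with 0.5% NP-40 at 4°C, and was quantified by TMTpro 16plex LC-MS/MS with equalised channel sums. Thermal stability against control samples, from duplicates, is reported as log2 fold change.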

ZNF239 = ZNF239 (UniProt Q16600)
Summary of the method: as §1

ZNF277 = ZNF277 (UniProt Q9NRM2)
Summary of the method: as §1

ZNF511 isoform 1 = ZNF511 isoform 1 (UniProt Q8NB15)
Summary of the method: as §1

ZNF579 = ZNF579 (UniProt Q8NAF0)
Summary of the method: as §1

ZNF580 = ZNF580 (UniProt Q9UK33)
Summary of the method: as §1

ZNF609 = ZNF609 (UniProt O15014)
Summary of the method: as §1

ZNF622 = ZNF622 (UniProt Q969S3)
Summary of the method: as §1

ZRANB2 = ZRANB2 (UniProt O95218)
Summary of the method: as §1

ZW10 = ZW10 (UniProt O43264)
Summary of the method: as §1

ZWILCH = ZWILCH (UniProt Q9H900)
Summary of the method: as §1

ZYG11B = ZYG11B (UniProt Q9C0D3)
Summary of the method: as §1

ZNF512 = ZNF512 (UniProt Q96ME7)
Summary of the method: as §1

ZNF622, sequence (Q969S3 whole entry, looked up): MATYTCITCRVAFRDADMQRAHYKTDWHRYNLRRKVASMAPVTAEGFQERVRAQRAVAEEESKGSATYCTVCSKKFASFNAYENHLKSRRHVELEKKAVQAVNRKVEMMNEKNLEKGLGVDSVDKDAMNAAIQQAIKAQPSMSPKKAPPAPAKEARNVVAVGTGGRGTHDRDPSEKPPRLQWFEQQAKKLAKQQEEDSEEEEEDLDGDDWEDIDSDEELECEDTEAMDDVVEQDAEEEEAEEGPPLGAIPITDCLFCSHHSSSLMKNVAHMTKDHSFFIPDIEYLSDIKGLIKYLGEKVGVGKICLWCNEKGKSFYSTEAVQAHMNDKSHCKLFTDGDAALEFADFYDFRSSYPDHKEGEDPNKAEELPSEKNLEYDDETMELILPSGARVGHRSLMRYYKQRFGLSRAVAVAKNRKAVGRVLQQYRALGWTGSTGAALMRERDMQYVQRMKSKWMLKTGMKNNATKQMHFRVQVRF
ZNF609, sequence (O15014 whole entry, looked up): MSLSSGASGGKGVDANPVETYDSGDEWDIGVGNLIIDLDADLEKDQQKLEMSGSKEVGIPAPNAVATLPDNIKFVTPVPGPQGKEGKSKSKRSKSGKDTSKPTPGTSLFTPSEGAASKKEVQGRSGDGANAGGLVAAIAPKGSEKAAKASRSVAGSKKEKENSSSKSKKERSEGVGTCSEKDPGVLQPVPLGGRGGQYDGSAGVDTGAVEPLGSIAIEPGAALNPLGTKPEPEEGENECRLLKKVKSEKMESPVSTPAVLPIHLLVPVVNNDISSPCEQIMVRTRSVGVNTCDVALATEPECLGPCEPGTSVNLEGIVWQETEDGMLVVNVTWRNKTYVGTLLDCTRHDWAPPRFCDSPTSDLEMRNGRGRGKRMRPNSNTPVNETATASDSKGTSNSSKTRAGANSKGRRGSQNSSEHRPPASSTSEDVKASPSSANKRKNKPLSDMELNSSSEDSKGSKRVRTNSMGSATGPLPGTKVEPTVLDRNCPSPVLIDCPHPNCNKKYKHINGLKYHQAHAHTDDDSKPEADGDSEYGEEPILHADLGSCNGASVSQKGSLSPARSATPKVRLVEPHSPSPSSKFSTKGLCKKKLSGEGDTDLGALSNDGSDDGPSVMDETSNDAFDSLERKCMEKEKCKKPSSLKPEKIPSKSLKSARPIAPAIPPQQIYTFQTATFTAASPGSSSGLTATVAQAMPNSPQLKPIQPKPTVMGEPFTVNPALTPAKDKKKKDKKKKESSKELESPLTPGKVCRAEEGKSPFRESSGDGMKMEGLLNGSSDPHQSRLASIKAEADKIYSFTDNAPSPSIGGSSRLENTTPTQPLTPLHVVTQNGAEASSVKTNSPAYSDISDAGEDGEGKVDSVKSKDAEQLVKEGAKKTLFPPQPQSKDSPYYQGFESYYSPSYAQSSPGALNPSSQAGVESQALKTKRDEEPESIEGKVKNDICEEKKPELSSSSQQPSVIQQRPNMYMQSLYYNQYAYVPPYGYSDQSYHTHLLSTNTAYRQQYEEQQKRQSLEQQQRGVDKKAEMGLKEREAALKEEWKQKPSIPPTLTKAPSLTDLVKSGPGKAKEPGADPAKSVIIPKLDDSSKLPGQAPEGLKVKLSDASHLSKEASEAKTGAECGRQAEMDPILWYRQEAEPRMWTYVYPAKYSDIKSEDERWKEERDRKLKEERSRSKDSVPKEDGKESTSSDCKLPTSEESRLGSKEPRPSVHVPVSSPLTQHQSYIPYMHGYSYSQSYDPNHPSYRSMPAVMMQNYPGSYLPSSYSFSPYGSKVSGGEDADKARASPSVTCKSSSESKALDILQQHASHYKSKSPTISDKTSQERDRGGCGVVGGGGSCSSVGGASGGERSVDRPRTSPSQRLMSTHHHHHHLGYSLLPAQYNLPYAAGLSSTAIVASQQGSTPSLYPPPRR
ZYG11B, sequence (Q9C0D3 whole entry, looked up): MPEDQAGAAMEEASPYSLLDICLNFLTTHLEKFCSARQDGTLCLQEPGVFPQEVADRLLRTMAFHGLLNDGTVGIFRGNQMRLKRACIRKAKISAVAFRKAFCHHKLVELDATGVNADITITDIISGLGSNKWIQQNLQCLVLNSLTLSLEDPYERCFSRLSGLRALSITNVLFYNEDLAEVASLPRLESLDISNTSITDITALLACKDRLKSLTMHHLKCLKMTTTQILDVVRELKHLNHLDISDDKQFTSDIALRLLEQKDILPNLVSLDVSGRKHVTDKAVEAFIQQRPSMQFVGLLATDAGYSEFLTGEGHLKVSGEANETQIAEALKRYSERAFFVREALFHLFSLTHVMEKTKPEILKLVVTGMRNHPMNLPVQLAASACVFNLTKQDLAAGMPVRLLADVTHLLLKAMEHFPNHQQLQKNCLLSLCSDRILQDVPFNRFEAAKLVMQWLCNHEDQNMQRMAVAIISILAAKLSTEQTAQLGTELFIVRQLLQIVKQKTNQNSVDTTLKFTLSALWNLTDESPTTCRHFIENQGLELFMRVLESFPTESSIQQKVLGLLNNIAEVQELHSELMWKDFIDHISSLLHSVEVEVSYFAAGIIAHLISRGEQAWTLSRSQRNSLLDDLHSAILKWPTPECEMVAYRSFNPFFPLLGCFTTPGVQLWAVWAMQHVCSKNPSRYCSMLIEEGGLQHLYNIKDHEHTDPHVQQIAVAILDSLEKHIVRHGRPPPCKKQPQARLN
ZNF579, sequence (Q8NAF0 whole entry, looked up): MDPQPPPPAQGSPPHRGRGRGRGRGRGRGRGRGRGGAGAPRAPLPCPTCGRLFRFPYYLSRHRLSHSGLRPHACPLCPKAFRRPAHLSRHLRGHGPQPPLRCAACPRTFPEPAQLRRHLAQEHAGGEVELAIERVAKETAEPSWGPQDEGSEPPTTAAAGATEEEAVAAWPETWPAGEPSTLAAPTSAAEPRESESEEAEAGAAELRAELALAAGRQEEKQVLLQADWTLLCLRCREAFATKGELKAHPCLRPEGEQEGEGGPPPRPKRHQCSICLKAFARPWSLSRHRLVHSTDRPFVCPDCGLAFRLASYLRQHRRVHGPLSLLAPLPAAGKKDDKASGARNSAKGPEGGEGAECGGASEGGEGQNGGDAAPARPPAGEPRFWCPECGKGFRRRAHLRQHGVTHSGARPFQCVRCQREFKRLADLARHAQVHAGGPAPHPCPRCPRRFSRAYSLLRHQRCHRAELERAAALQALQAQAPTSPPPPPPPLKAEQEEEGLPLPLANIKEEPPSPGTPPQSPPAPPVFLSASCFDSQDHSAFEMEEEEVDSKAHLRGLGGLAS
ZNF217, sequence (O75362 whole entry, looked up): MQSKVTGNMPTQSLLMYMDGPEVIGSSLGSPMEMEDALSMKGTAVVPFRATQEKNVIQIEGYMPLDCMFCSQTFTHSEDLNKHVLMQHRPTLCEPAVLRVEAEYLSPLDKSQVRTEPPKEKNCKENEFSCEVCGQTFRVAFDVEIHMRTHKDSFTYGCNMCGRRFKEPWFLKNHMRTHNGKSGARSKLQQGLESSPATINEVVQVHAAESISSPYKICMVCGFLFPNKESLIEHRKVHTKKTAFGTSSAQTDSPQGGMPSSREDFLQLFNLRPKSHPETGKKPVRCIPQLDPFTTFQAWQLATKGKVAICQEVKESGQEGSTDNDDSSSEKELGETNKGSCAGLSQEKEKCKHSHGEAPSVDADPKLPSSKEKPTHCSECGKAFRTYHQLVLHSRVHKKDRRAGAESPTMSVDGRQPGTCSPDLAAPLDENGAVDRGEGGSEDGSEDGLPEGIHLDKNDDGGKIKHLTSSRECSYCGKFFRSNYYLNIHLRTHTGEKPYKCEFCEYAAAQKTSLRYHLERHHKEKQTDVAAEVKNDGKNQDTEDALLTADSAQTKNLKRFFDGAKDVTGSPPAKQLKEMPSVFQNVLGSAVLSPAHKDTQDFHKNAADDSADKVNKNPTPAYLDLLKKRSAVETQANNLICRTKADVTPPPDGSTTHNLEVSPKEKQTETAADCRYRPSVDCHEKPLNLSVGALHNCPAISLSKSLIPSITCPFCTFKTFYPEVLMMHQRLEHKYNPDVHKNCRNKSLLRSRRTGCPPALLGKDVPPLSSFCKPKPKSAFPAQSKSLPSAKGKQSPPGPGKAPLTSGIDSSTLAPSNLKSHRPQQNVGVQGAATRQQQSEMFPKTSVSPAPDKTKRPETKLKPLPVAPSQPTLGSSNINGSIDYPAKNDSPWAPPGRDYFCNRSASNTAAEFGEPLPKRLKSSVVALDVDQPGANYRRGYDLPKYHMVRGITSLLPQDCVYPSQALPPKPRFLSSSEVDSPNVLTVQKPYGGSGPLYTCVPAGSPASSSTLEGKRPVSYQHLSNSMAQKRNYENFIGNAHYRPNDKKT
ZNF511 isoform 1, sequence (Q8NB15 whole entry, looked up, canonical isoform): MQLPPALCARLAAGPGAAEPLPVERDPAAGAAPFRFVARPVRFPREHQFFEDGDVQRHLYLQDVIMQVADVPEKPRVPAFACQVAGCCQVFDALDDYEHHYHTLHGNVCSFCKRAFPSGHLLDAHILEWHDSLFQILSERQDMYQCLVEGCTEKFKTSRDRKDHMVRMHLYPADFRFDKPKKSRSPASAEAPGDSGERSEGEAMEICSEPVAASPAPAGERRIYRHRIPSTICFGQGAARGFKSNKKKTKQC
ZRANB2, sequence (O95218 whole entry, looked up): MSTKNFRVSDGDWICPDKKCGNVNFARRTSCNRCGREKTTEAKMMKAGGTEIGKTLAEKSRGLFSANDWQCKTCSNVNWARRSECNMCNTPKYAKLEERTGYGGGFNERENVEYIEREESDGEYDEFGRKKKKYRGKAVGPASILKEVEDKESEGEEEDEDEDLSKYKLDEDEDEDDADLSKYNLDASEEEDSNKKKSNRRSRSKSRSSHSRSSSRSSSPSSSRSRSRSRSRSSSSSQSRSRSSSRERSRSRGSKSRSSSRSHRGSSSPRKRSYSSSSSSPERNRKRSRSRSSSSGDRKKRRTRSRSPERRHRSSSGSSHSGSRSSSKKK
ZNF580, sequence (Q9UK33 whole entry, looked up): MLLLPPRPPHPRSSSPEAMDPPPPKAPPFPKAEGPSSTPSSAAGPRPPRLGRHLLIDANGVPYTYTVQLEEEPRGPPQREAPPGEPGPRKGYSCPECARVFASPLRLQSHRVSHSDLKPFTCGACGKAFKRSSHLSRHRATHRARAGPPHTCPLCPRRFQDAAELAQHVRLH

Row | Compound | log2 fold change (ZNF217) | log2 fold change (ZNF239) | log2 fold change (ZNF277) | log2 fold change (ZNF511 isoform 1) | log2 fold change (ZNF579) | log2 fold change (ZNF580) | log2 fold change (ZNF609) | log2 fold change (ZNF622) | log2 fold change (ZRANB2) | log2 fold change (ZW10) | log2 fold change (ZWILCH) | log2 fold change (ZYG11B) | log2 fold change (ZNF512)
1 | CCCS(=O)(=O)Nc1ccc(F)c(C(=O)c2c[nH]c3ncc(-c4ccc(Cl)cc4)cc23)c1F [vemurafenib] | 0.044 | 0.004 | 0.063 | -0.087 | -0.157 | 0.042 | 0.025 | 0.012 | -0.014 | 0.025 | 0.04 | 0.048 | –
2 | CCCc1cc(C)[nH]c(=O)c1CNC(=O)c1cc(-c2ccnc(N3CCN(C)CC3)c2)cc2c1cnn2C(C)C | 0.003 | -0.662 (active) | 0.154 | 0.08 | 0.058 | – | -0.003 | -0.01 | 0.028 | 0.072 | 0.004 | 0.1 | 0.363
3 | COc1cc2ncnc(Nc3ccc(F)c(Cl)c3)c2cc1OCCCN1CCOCC1 [gefitinib] | 0.001 | -0.267 | -0.053 | -0.192 | 0.111 | – | -0.069 | 0 | 0.034 | 0.135 | 0.125 | 0.042 | -0.02
4 | CC1=C(C(=O)Nc2cc3cn[nH]c3cc2F)C(c2ccc(C(F)(F)F)cc2)CC(=O)N1 (configuration not stated) | -0.033 | 0.283 | -0.009 | -0.006 | -0.003 | – | -0.117 | -0.083 | 0.025 | -0.033 | -0.051 | -0.06 | -0.261
5 | FC(F)(F)c1ccc(/C=C/c2nc(COc3ccc(CCCCn4ccnn4)cc3)co2)cc1 [mubritinib] | 0.08 | -0.483 | 0.192 | -0.06 | 0.031 | – | 0.019 | 0.004 | -0.02 | 0.028 | 0.037 | 0.01 | -0.122
6 | O=C1NC(=NCc2cccs2)S/C1=C\c1ccc2ncccc2c1 | 0.007 | 0.117 | 0.019 | 0.087 | -0.051 | – | -0.025 | 0.07 | -0.059 | -0.021 | 0.023 | -0.007 | 0.102
7 | O=C(O)c1ccc2c(c1)nc(Nc1cccc(Cl)c1)c1ccncc12 [silmitasertib] | -0.073 | 0.29 | 0.105 | 0.076 | -0.016 | – | 0.02 | -0.058 | 0.018 | 0.083 | 0.059 | 0 | 0.234
8 | O=C1NC(=O)C(c2cnc3ccccn23)=C1c1cn2c3c(cc(F)cc13)CN(C(=O)N1CCCCC1)CC2 | -0.102 | 0.082 | 0.124 | -0.095 | 0.038 | – | -0.571 (active) | 0.043 | 0.12 | 0.054 | 0.051 | 0.019 | -0.023
9 | CO[C@H]1C[C@@H]2CC[C@@H](C)[C@@](O)(O2)C(=O)C(=O)N2CCCC[C@H]2C(=O)O[C@H]([C@H](C)C[C@@H]2CC[C@H](n3cnnn3)[C@H](OC)C2)CC(=O)[C@H](C)/C=C(\C)[C@@H](O)[C@@H](OC)C(=O)[C@H](C)C[C@H](C)/C=C/C=C/C=C/1C [zotarolimus] | -0.007 | -0.483 | -0.084 | 0.066 | 0.099 | – | -0.008 | -0.017 | -0.011 | 0.023 | 0.046 | 0.024 | -0.024
10 | Cc1nc(Nc2n[nH]c3c2CN(C(=O)N[C@H](CN(C)C)c2ccccc2)C3(C)C)c2sccc2n1 | -0.055 | -0.012 | 0.231 | 0.005 | -0.115 | – | -0.018 | 0.091 | -0.032 | -0.11 | -0.042 | 0.026 | 0.187
11 | COc1cccc2cc(-c3nc([C@H]4CC[C@H](C(=O)O)CC4)n4ncnc(N)c34)[nH]c12 | 0.043 | 0.548 | -0.24 | 0.099 | -0.078 | – | -0.028 | 0.01 | -0.01 | -0.051 | -0.041 | 0.02 | -0.041
12 | O=C1c2ccccc2-c2n[nH]c3cccc1c23 | 0.03 | 0.004 | 0.065 | 0.041 | 0.279 | – | 0.002 | 0.042 | -0.059 | -0.031 | -0.007 | -0.033 | 0.161
13 | Cn1cc(-c2ccc3c(c2)CCN3C(=O)Cc2cccc(C(F)(F)F)c2)c2c(N)ncnc21 | 0.142 | 0.306 | -0.163 | 0.01 | 0.059 | – | -0.041 | 0.067 | -0.013 | -0.076 | -0.057 | 0.063 | -0.86 (active)
14 | Fc1ccc(Cl)cc1-c1nc(Nc2ccncc2)c2nccnc2n1 | 0.168 | -0.333 | -0.765 (active) | -0.03 | -0.002 | – | -0.302 | 0.038 | 0.041 | -0.04 | -0.013 | 0.013 | 0.086
15 | C[C@@H](N)c1ccc(C(=O)Nc2ccnc3[nH]ccc23)cc1 | -0.013 | 0.022 | 0.315 | -0.105 | 0.102 | – | 0.033 | 0 | -0.043 | 0.129 | 0.014 | -0.035 | 0.45
16 | CN1CC[C@H](c2c(O)cc(O)c3c(=O)cc(-c4ccccc4Cl)oc23)[C@H](O)C1 [alvocidib] | -0.164 | 0.226 | 0.169 | -0.143 | -0.034 | – | 0.077 | 0.085 | 0.068 | -0.02 | -0.034 | -0.055 | -0.002
17 | CCCCN(Cc1ccc(C(=O)NO)cc1)C(=O)Nc1ccccc1 [Nexturastat A] | 0.006 | 0.441 | 0.276 | -0.074 | 0.004 | – | 0.475 (active) | -0.086 | -0.057 | 0.093 | -0.008 | -0.011 | -0.038
18 | CC(C)(O)CC(=O)NCCn1ccc2ncnc(Nc3ccc(Oc4cccc(C(F)(F)F)c4)c(Cl)c3)c21 | -0.122 | 0.086 | -0.002 | 0.1 | -0.018 | – | 0.101 | -0.078 | -0.012 | -0.027 | 0.012 | -0.017 | -0.018
19 | CC[C@H](C)[C@H](NC(=O)[C@H]([C@@H](C)CC)N(C)C(C)=O)C(=O)N[C@H](C(=O)N[C@@H](CC(C)C)C(=O)[C@@]1(C)CO1)[C@@H](C)O [epoxomicin] | 0.075 | -0.051 | -0.06 | -0.045 | -0.024 | – | -0.271 | 0.056 | -0.016 | -0.046 | 0.013 | 0.123 | 0.085
20 | NC1(c2ccc(-c3nc4ccn5c(=O)[nH]nc5c4cc3-c3ccccc3)cc2)CCC1 | -0.045 | -0.253 | 0.107 | -0.039 | -0.061 | – | 0.018 | -0.019 | 0.046 | -0.141 | -0.097 | -0.087 | 0.151
21 | O=C(Nc1cccc(Nc2ncc(Br)c(NCCc3cnc[nH]3)n2)c1)N1CCCC1 | 0.01 | 0.001 | 0.034 | 0.072 | -0.377 (active) | 0.062 | -0.035 | 0.022 | -0.007 | -0.018 | 0.029 | -0.026 | –
